This is part of a sample that, as a whole, favours compounds with a hit. Of some 79,000 tested, about 15% had one in any assay. Calls of active or inactive are those of the source. Cut-off read from the data, not from the text of the source: active = growth inhibition above about 70%; inactive = the rest.
Experiment: NCI Yeast Anticancer Drug Screen. Data for the CLN2oe strain (AID 163);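 note: 0% = growth of vehicle-only control cultures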
Details: S. cerevisiae CLN2oe strain, stronger effect = higher value
Description: Growth inhibition of yeast strains with defined genetic alterations is measured as a screen for potential anti-cancer activity. Selected strains with alterations in DNA damage repair or cell cycle control were exposed to compounds and growth inhibition was measured relative to vehicle treated controls. The strain used in this assay is CLN2oe

Measured: growth inhibition

CN(C)c1nc2sc3c(c2c(=O)o1)CCCC3
inactive: at 1.2 µM 1% | at 3.7 µM -1% | at 11.0 µM -2% | at 33.0 µM 26% | at 100.0 µM 40%

CC(C)C1=CCC2C(=C1)CCC1C(C)(C(=O)O)CCCC21C (stereo not given) (tested in a mixture with another compound)
active: at 100.0 µM 96%
inactive: at 1.2 µM -2% | at 3.7 µM 6% | at 11.0 µM -16% | at 33.0 µM 40%

CN(C)c1ccc(Sc2ccc3nc(N)nc(N)c3c2)cc1
inactive: at 1.2 µM 17% | at 3.7 µM 8% | at 11.0 µM 17% | at 33.0 µM -11% | at 100.0 µM 18%

O=[N+]([O-])/C=C/c1ccc2ccccc2c1
inactive: at 1.2 µM 4% | at 3.7 µM 53%
active: at 11.0 µM 99% | at 33.0 µM 99% | at 100.0 µM 99%

O=Cc1cccc2ccc3ccccc3c12
inactive: at 1.2 µM -1% | at 3.7 µM 0% | at 11.0 µM 9% | at 33.0 µM 15%
active: at 100.0 µM 88%

CC(CC(C)(C)[N+](C)(C)C)[N+](C)(C)C (stereo not given)
inactive: at 1.2 µM -11% | at 3.7 µM -1% | at 11.0 µM 1% | at 33.0 µM -6% | at 100.0 µM -7%

COc1cc2c(c(OC)c1OC)-c1c(cc3c(c1OC)OCO3)CC(C)C(C)(O)C2OC(=O)c1ccccc1 (stereo not given)
inactive: at 1.2 µM 27% | at 3.7 µM 17% | at 11.0 µM 16% | at 33.0 µM 20% | at 100.0 µM 45%

C[C@H](CCC(=O)NN)[C@H]1CC[C@H]2[C@@H]3CC[C@@H]4C[C@H](O)CC[C@]4(C)[C@H]3CC[C@]12C
inactive: at 1.2 µM -4% | at 3.7 µM 2% | at 11.0 µM 5% | at 33.0 µM 2% | at 100.0 µM 16%

Reference: PubChem BioAssay (NCI)
